Measurements as given in ChEMBL document CHEMBL1961873, “Compounds: GSK PKIS; Assays: Nanosyn kinase panel” (2012).

Tests used:
[1] = target: Dual specificity protein kinase CLK3 (Homo sapiens) (UniProt P49761); conditions: at 1 µM;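 note: each value is the mean inhibition of CLK3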
[2] = target: Dual specificity tyrosine-phosphorylation-regulated kinase 1A (Homo sapiens) (UniProt Q13627); conditions: at 0.1 µM
[3] = target: Dual specificity tyrosine-phosphorylation-regulated kinase 1A (Homo sapiens) (UniProt Q13627); conditions: at 1 µM
[4] = target: Dual specificity tyrosine-phosphorylation-regulated kinase 1B (Homo sapiens) (UniProt Q9Y463); conditions: at 0.1 µM
Dual specificity tyrosine-phosphorylation-regulated kinase 1B (Homo sapiens), sequence (Q9Y463 whole entry, looked up): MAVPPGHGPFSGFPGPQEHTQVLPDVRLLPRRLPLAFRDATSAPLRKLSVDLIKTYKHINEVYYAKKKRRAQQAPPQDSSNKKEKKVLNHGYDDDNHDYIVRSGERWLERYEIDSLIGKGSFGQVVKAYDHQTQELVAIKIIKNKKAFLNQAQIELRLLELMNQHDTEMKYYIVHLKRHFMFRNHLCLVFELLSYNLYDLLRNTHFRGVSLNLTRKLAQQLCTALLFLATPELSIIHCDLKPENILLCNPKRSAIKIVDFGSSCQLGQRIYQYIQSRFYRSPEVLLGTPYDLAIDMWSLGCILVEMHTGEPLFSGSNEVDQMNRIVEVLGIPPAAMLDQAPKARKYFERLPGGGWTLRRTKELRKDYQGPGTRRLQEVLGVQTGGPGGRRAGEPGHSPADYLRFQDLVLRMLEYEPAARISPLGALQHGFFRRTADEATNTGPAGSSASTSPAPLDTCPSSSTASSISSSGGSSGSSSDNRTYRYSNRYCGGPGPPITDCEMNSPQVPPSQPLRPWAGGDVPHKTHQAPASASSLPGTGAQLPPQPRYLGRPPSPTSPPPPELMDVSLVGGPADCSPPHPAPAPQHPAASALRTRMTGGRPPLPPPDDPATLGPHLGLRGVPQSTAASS

[5] = target: Dual specificity tyrosine-phosphorylation-regulated kinase 1B (Homo sapiens) (UniProt Q9Y463); conditions: at 1 µM
[6] = target: T1, Dual specificity tyrosine-phosphorylation-regulated kinase 2 (Homo sapiens) (UniProt Q92630); conditions: at 0.1 µM
T1 sequence (whole entry): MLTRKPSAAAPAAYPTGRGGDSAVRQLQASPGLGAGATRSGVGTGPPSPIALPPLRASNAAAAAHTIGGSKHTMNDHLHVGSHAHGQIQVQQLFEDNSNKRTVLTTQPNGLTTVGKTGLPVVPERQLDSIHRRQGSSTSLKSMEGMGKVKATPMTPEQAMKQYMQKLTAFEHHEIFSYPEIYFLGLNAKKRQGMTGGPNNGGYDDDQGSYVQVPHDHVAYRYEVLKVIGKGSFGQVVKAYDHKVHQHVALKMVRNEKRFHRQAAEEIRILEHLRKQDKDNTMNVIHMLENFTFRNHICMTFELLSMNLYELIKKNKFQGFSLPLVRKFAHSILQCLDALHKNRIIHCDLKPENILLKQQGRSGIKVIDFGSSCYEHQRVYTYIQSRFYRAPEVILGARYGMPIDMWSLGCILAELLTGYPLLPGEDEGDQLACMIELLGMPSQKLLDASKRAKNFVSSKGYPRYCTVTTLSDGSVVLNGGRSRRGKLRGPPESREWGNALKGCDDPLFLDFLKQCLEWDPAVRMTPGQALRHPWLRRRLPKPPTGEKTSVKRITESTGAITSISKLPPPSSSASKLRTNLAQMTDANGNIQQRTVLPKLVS

[7] = target: T1, Dual specificity tyrosine-phosphorylation-regulated kinase 2 (Homo sapiens); conditions: at 1 µM
[8] = target: Glycogen synthase kinase-3 alpha (Homo sapiens) (UniProt P49840); conditions: at 0.1 µM
Glycogen synthase kinase-3 alpha (Homo sapiens), sequence (P49840 2-483 limits assumed): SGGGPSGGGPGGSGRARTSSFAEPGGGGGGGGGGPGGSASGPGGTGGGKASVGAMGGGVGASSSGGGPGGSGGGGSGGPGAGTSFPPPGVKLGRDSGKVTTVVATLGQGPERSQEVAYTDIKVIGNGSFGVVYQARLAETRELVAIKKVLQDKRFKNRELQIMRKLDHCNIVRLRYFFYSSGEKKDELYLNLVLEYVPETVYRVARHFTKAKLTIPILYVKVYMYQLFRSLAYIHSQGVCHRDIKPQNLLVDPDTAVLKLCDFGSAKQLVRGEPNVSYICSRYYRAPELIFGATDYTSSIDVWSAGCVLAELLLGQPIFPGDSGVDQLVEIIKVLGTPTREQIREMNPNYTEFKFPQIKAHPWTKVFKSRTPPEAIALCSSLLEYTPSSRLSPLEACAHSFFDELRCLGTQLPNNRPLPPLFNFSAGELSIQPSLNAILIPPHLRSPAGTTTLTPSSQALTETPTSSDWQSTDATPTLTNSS

[9] = target: Glycogen synthase kinase-3 alpha (Homo sapiens) (UniProt P49840); conditions: at 1 µM
[10] = target: Glycogen synthase kinase-3 beta (Homo sapiens) (UniProt P49841); conditions: at 0.1 µM
Glycogen synthase kinase-3 beta (Homo sapiens), sequence (P49841 whole entry, looked up): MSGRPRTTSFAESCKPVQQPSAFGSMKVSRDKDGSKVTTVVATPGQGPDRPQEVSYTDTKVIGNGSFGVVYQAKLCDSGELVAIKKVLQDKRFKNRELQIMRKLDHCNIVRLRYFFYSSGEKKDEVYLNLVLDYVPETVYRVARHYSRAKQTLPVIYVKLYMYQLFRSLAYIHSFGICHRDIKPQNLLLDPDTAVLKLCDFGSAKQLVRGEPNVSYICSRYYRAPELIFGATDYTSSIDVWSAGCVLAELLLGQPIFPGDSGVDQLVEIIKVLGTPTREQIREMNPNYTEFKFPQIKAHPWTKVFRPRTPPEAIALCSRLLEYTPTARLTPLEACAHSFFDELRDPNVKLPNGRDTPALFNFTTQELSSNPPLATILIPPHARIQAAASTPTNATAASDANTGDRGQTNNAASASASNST

[11] = target: Glycogen synthase kinase-3 beta (Homo sapiens) (UniProt P49841); conditions: at 1 µM
[12] = target: Homeodomain-interacting protein kinase 1 (Homo sapiens) (UniProt Q86Z02); conditions: at 0.1 µM
Homeodomain-interacting protein kinase 1 (Homo sapiens), sequence (Q86Z02 whole entry, looked up): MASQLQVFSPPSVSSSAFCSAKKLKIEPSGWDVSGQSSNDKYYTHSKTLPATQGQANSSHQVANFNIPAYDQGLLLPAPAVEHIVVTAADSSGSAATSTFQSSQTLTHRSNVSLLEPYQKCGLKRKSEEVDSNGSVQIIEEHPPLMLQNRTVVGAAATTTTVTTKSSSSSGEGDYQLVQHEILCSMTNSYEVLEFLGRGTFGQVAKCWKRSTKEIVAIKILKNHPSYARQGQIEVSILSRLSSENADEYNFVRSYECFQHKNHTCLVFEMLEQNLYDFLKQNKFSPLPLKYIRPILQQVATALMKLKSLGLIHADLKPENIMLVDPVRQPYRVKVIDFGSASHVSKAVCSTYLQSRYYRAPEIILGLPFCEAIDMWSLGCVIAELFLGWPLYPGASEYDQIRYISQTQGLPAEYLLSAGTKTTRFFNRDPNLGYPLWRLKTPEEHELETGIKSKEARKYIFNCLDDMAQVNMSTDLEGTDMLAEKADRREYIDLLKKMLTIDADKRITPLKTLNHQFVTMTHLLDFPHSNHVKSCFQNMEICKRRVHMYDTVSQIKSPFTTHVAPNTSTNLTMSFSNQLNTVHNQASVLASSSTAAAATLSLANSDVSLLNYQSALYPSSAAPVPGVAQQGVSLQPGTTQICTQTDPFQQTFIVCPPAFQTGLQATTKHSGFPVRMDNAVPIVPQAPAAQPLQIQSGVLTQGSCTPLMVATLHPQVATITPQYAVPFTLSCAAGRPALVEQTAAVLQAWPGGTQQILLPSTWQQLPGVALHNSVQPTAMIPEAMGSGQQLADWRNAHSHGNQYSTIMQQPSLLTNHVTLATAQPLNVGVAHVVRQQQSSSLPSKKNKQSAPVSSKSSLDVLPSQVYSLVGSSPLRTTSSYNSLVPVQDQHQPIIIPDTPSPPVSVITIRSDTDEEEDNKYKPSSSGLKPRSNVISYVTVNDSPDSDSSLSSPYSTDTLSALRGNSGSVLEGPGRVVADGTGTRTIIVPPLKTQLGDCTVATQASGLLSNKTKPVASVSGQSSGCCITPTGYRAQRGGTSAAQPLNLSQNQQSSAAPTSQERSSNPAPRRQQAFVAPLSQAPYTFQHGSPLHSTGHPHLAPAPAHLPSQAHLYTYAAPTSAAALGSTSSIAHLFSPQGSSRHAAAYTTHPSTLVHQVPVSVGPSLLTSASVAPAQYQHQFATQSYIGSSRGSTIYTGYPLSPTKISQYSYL

[13] = target: Homeodomain-interacting protein kinase 1 (Homo sapiens) (UniProt Q86Z02); conditions: at 1 µM
[14] = target: T2, Homeodomain-interacting protein kinase 4 (Homo sapiens) (UniProt Q8NE63); conditions: at 0.1 µM
T2 sequence (whole entry): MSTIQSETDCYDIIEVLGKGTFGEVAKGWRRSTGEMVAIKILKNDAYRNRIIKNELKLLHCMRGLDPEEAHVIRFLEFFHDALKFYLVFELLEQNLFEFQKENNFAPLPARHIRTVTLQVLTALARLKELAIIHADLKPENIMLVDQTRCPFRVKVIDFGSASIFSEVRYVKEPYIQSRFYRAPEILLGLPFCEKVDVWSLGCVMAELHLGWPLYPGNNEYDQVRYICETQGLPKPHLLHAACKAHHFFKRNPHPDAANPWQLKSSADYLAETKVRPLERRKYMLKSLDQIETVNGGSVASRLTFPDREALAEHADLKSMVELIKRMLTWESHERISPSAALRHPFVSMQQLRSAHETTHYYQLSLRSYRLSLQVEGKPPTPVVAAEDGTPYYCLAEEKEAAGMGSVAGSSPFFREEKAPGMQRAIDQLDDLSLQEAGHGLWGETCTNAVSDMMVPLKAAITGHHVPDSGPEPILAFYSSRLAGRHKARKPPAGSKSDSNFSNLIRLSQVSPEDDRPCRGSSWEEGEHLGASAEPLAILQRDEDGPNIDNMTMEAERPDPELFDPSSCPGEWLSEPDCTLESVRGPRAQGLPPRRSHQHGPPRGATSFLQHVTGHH

[15] = target: T2, Homeodomain-interacting protein kinase 4 (Homo sapiens); conditions: at 1 µM
[16] = target: Mitogen-activated protein kinase 9 (Homo sapiens) (UniProt P45984); conditions: at 0.1 µM
Mitogen-activated protein kinase 9 (Homo sapiens), sequence (P45984 whole entry, looked up): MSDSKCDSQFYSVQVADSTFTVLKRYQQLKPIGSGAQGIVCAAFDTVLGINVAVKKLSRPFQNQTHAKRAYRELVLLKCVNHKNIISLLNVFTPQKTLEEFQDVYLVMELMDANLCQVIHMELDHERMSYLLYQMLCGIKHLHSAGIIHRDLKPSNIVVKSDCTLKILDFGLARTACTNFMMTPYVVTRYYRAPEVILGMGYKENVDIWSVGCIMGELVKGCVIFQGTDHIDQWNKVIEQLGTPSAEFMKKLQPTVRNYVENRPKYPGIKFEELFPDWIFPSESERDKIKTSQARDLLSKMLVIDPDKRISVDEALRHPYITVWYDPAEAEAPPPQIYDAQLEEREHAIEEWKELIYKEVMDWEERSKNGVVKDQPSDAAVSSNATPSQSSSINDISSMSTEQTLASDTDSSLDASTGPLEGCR

[17] = target: Mitogen-activated protein kinase 9 (Homo sapiens) (UniProt P45984); conditions: at 1 µM
[18] = target: Mitogen-activated protein kinase 1 (Homo sapiens) (UniProt P28482); conditions: at 0.1 µM
Mitogen-activated protein kinase 1 (Homo sapiens), sequence (P28482 whole entry): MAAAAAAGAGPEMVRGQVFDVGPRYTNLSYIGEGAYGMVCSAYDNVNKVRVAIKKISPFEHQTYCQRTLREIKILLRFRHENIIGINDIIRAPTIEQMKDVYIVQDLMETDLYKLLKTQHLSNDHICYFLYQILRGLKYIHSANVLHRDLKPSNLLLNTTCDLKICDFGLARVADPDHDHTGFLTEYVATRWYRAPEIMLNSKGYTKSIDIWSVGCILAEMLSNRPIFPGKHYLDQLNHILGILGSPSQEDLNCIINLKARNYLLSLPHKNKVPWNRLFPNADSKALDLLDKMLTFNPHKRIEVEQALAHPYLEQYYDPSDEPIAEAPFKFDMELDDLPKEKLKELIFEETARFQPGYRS

[19] = target: Mitogen-activated protein kinase 1 (Homo sapiens) (UniProt P28482); conditions: at 1 µM
[20] = target: Mitogen-activated protein kinase 3 (Homo sapiens) (UniProt P27361); conditions: at 0.1 µM;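 note: each value is a mean inhibition figure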
Mitogen-activated protein kinase 3 (Homo sapiens), sequence (P27361 whole entry): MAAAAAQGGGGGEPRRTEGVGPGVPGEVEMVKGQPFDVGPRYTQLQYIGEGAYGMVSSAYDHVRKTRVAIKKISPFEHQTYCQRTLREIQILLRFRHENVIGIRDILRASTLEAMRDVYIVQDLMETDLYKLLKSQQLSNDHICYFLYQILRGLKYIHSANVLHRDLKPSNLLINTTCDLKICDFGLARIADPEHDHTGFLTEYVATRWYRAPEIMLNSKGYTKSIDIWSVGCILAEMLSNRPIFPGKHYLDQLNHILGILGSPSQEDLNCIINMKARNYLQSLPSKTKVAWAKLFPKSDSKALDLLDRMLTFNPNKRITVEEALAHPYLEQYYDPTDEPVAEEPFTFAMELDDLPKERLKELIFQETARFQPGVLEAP

Dual specificity protein kinase CLK3 (Homo sapiens), sequence (P49761 whole entry, looked up): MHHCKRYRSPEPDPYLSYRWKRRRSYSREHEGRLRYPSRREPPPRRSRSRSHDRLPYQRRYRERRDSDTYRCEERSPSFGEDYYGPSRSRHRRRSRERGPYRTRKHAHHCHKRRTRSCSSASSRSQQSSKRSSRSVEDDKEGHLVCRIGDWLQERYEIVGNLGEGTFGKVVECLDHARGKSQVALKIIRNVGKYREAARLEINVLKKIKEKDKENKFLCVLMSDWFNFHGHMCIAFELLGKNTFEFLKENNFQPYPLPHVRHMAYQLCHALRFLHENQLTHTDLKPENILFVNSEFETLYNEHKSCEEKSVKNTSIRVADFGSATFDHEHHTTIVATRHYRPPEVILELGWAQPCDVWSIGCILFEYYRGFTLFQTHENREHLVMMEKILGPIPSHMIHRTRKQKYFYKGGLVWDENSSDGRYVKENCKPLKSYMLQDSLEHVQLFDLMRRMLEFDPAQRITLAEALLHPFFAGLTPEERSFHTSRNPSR

| SMILES | inhibition [1] | inhibition [2] | inhibition [3] | inhibition [4] | inhibition [5] | inhibition [6] | inhibition [7] | inhibition [8] | inhibition [9] | inhibition [10] | inhibition [11] | inhibition [12] | inhibition [13] | inhibition [14] | inhibition [15] | inhibition [16] | inhibition [17] | inhibition [18] | inhibition [19] | inhibition [20] |
| --- | --- | --- | --- | --- | --- | --- | --- | --- | --- | --- | --- | --- | --- | --- | --- | --- | --- | --- | --- | --- |
| COc1cc(C)c(NC(=O)CN(C)C)cc1Nc1nc(Nc2cccc(F)c2C(N)=O)c2cc[nH]c2n1 | 13.2% | 1.71% | 20% | 1.59% | 14.8% | 2.4% | 5.3% | -0.24% | 1.07% | -1.22% | 0.98% | 13.9% | 60.6% | 15.9% | 63.4% | 3.11% | 12.6% | 2.86% | 4.47% | 2.47% |
| CS(=O)(=O)Nc1ccc(N/C=C2\C(=O)Nc3ccccc32)cc1 | 1.06% | 0.92% | 10.4% | 3.56% | 13.9% | -1.66% | -0.97% | 7.94% | 19.6% | 6.71% | 17.2% | -1.53% | 3.36% | 0.6% | 4.82% | 0.25% | 5.63% | -4.34% | -2.51% | -0.36% |
| [O-][S+]1CCN(Cc2ccc(-c3ccc4ncnc(Nc5ccc(OCc6ccccc6)c(F)c5)c4c3)o2)CC1 | 11.2% | 2.61% | 2.98% | 1.09% | 1.08% | 1.63% | 3.4% | 0.27% | 2.88% | -0.3% | 1.56% | -3.01% | 2.83% | 1.06% | 5.51% | 4.53% | 4.55% | 0.52% | 2.92% | 1.89% |
| COc1cc(C=NNc2ncnc3c2cnn3-c2ccccc2)ccc1O | 9.46% | 4.3% | 28.8% | 1.97% | 11% | 5.08% | 23.7% | 47.7% | 79.2% | 41.6% | 78.1% | 3.83% | 28.3% | 10.8% | 39.6% | 2.12% | 6.67% | 2.39% | 2.08% | 1.28% |
| CCn1c(-c2nonc2N)nc2cncc(C(=O)N3CC[C@H](N)C3)c21 | 1.82% | 12.7% | 49.4% | 7.9% | 44.4% | 15% | 59.5% | 3.29% | 19.3% | 2.36% | 12.1% | 1.36% | 8.14% | 0.99% | 3% | 8.24% | 9.12% | 4.87% | 7.62% | 3.48% |
| CC(=O)Nc1cccc(C#Cc2cncnc2Nc2ccc(OCc3cccc(F)c3)c(Cl)c2)n1 | -0.85% | -0.63% | -0.35% | 1.51% | 2.18% | -0.79% | -0.95% | 0.36% | 1.39% | 1.37% | 3.63% | 1.74% | 3.28% | 0.85% | 1.32% | -0.98% | -1.17% | -0.75% | -1.7% | -0.64% |
| CS(=O)(=O)CCNCc1nc(-c2ccc3ncnc(Nc4ccc(F)c(Cl)c4)c3c2)cs1 | 0.43% | 0.63% | 1.24% | 0.27% | 1.63% | 0.37% | 2.12% | 1.3% | 3.03% | 1.2% | 1.99% | 1.07% | 5.32% | 3.32% | 18.8% | 1.61% | 4.55% | 4.72% | 5.04% | 1.63% |
| CCCN1CCC=C(c2ccc(Nc3nc(Nc4ccccc4C(N)=O)c4cc[nH]c4n3)c(C)c2)C1 | 6.97% | 56.2% | 92.3% | 39.5% | 71.1% | 8.53% | 44.2% | 5.89% | 28.1% | 3.05% | 17.1% | 16.3% | 59.6% | 15.1% | 56.5% | 46.5% | 84.9% | 6.87% | 29.5% | 6.39% |
| COc1cc2ncn(-c3cc(OCc4ccccc4C(F)(F)F)c(C(N)=O)s3)c2cc1OC | -2.17% | -1.02% | 2.2% | -4.5% | -2.84% | 1.73% | 3.25% | 0.16% | 4.9% | -0.65% | 7.21% | -1.28% | 4.22% | 10.1% | 40.6% | 1.63% | 2.16% | 4.18% | 6.38% | 5.3% |
| NC(=O)c1ccc(-c2nc(-c3ccccn3)c(-c3ccc4c(c3)OCO4)[nH]2)cc1 | 1.76% | 1.47% | 3.08% | -0.77% | 0.83% | 1.43% | 1.31% | 2.47% | 3.92% | 1.88% | 6.9% | -0.15% | 2.8% | 1.68% | 1.67% | 1.97% | 5.34% | 2.52% | 1.22% | 1.34% |
| Nc1nc(-c2ccc3c(c2)C(=Cc2cc(Br)c(O)c(Br)c2)C(=O)N3)cs1 | 2.88% | 1.71% | 4.89% | 1.38% | 3.44% | -2.46% | -0.96% | 0.62% | 4.94% | 0.83% | 4.42% | -1.1% | 4.76% | 0.92% | 11.3% | -3.8% | -4.58% | -2.57% | -2.89% | -0.09% |
| NC(=O)c1cccc(Nc2nccc(Nc3cccc4[nH]ncc34)n2)c1 | 8.54% | 3.35% | 22.1% | 5.54% | 28.3% | -1.74% | 7.45% | 8.87% | 42.1% | 8.67% | 35% | 1.13% | 7.88% | 3.21% | 21.2% | -6.25% | 4.55% | -3.75% | -0.34% | -3.05% |
| COc1cc2ncn(-c3cc(O[C@H](C)c4ccccc4Cl)c(C(N)=O)s3)c2cc1OC | 7.93% | -0.27% | 3.73% | -0.01% | 0.14% | 2.5% | 5.55% | 5.34% | 19.8% | 5.07% | 23% | 3.82% | 12.1% | 11.2% | 30.2% | 2.72% | 3.88% | 5.57% | 4.8% | 2.92% |
